The list is not random: actives were taken first. Their share in the collection is about 2.2%.
m5-HT2A agonist: agonists of mouse serotonin 5-HT2A receptor (HTR2A) | CHO-K1 mHTR2A beta-arrestin complementation, luminescence; percent of 30 µM serotonin response | 360,000 tested, 0.66% active | P35363 | activation, % at 7.6 µM;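 active = activation above a run cutoff, the mean activation of all tested compounds plus 3 SD, cut at about 14% in these data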
Target sequence (P35363 whole entry, looked up): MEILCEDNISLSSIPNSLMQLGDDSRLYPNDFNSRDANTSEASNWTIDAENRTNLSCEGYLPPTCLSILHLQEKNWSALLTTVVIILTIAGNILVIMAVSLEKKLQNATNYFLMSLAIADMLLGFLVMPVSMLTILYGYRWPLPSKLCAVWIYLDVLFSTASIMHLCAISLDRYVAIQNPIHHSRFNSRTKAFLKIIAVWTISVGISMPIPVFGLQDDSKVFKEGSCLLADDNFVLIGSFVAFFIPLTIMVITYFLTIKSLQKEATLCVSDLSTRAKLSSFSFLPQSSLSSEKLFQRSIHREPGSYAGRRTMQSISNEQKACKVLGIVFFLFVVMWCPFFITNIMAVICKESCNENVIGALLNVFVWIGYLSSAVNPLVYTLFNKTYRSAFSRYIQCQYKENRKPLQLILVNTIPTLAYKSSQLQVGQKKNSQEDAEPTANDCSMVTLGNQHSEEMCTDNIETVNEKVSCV
VLA-4 inh: inhibition in a human VLA-4 binding assay. VLA-4 expressing cells, ligand binding flow cytometry. inhibition, % (about 7 µM as worked out from the volumes in the protocol). 330,000 tested, 0.2% active; in the data active = inhibition above about 50%
MEX-5 binding: C. elegans MEX-5 TCR-2 RNA binding activity. Q9XUB2. MEX-5/FITC-TCR2 RNA binding, fluorescence polarization; active compounds read low. activity score (negative = inhibition of binding), % at 10 µM. 300,000 tested, 0.38% active. AID 1832;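 active = inhibition past about -25% in most replicates, and total fluorescence under double the plate's negative control median, limit read from the data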
JMJD2C inh: blocks human GASC-1 demethylase activity; inhibition, % at 2.35 µM; GST-JMJD2C(1-420) H3K9me3 demethylation, DELFIA europium; Q9H3R0; 330,000 tested, 0.069% active; AID 2099;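 active = more than half of a compound's replicate wells show inhibition beyond 50%, single wells judged on their own value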;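 also: signal counts dimethyl H3K9 product captured on neutravidin plate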
Granule exo inh: lytic granule exocytosis inhibition | 360,000 tested, 0.66% active | TALL-104 LAMP-1 surface exposure, flow cytometry; cells stimulated with thapsigargin and PMA | inhibition, % at 10 µM;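 active = inhibition above about 55%, limit read from the data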
V-ATPase pH: alters yeast V-ATPase proton transport | S. cerevisiae, pHLuorin cytosolic pH fluorescence | 350,000 tested, 0.37% active | response, % at 10 µM; in the data active = response mostly above about 7.3%, no sharp cut-off; inactive = mostly below about 5.4%; also: actives read high
OPRM1 ag: OPRM1 agonism in mouse HTR2A counterscreen; U2OS OPRM1 beta-arrestin PathHunter, luminescence; DMSO 0%, DAMGO 9.3 µM 100%; activation, % at 9.3 µM; 2,300 tested, 5.3% active; shares compounds with m5-HT2A agonist;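 active = mean activation above the mean of DMSO-only wells plus 3 SD, cut at about 0.5% in these data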
m5-HT2A ag conf: mouse HTR2A agonism confirmed. shares compounds with m5-HT2A agonist. CHO-K1 PathHunter beta-arrestin recruitment, luminescence; DMSO 0%, 30 µM serotonin 100%. activation, % at 7.6 µM. 2,300 tested, 19% active;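 active = mean activation across triplicates above the hit threshold derived in the original primary screen, cut at about 15% in these data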
Numbers stand for hits; . = inactive; / = no result given.

SMILES	m5-HT2A agonist	VLA-4 inh	MEX-5 binding	JMJD2C inh	Granule exo inh	V-ATPase pH	OPRM1 ag	m5-HT2A ag conf
O=c1cc(CN2CCN(C/C=C/c3ccccc3)CC2)c2cc(O)c(-c3ccccc3)cc2o1	.	.	.	.	.	.	/	/
CCOC(=O)C(=CNc1ncccc1C)C(=O)OCC	23	.	.	.	.	.	.	.
C=CCn1c(SCC(=O)NCC(=O)OCC)nnc1-c1cccc(OC)c1	20	.	.	.	.	.	.	.
CSc1nc(C)cc(NC(N)=O)n1	15	.	.	.	.	.	.	.
O=C1[C@H](c2ccccc2)[C@@H](c2ccccc2)N1c1ccncc1	.	/	/	/	.	.	/	/
CCOC(=O)Cn1c(S(=O)(=O)Cc2ccc(Cl)cc2)nc(-c2ccccc2)c1-c1ccccc1	.	.	.	.	.	.	/	/
CCC(C)(C)NC(=O)CN(C(=O)C(=O)Nc1ccc2c(c1)OCCO2)N1CCOCC1	16	.	.	.	.	.	.	.
Brc1ccccc1-c1nnc(SCc2nc3ccccc3s2)o1	16	.	.	.	.	.	.	.
COc1cc(Br)cc(CN2CCN(c3ncccn3)CC2)c1O	32.8	.	.	.	.	.	.	105.9
CC(C(=O)O)c1ccc(C(=O)c2ccccc2)s1 (stereo not given)	.	.	/	/	.	.	/	/
COC(=O)C1=CN(Cc2ccc(OC)c(OC)c2)C=C(C(=O)OC)C1c1ccccc1F	17	.	.	.	.	.	.	.
Nc1ncnc2c1ncn2[C@@H]1O[C@H](CNCc2ccccc2OCc2ccc(Cl)cc2Cl)[C@@H](O)[C@H]1O	.	.	/	.	.	.	/	/
CCOC(=O)c1ccc(NC(=O)CCS(=O)(=O)Cc2ccccc2)cc1	15	.	.	.	.	.	.	.
O=C1Nc2ccccc2/C1=C/c1ccccc1Cl	.	.	.	.	.	.	/	/
COc1cc(/C=N/N2C(=O)CSC2=S)ccc1O	.	.	.	.	.	.	/	/
CN(C(=O)CSC1=NCCS1)c1ccccc1	15	.	.	.	.	.	0.9	.
O=S(=O)(Nc1cccc(-n2cnnn2)c1)c1ccccc1	15	.	.	.	.	.	.	.
CCn1cc(C(=O)NCc2ccco2)c(=O)c2cc(S(=O)(=O)N3CCCCCC3)ccc21	.	.	.	.	.	.	/	/
CCN(CC)S(=O)(=O)c1ccc(NC(=O)c2cnccn2)cc1	.	.	.	.	.	.	/	/
Cn1cc([N+](=O)[O-])c(C(=O)N/N=C/c2ccc([N+](=O)[O-])cc2)n1	20	.	.	.	.	.	.	37
COc1cccc(CN2CCN(c3ncccn3)CC2)c1	36.1	.	.	.	.	.	.	113.0
O=[N+]([O-])c1ccc(Oc2cccc(Br)c2)c2ccncc12	.	.	.	.	.	.	/	/
O=C(c1ccc(Br)o1)N1CCN(Cc2ccc3c(c2)OCO3)CC1	16.7	.	.	.	.	.	0.8	19.6
CCOc1ccccc1C(=O)NCC(=O)NNC(=O)c1cccs1	19	.	/	.	.	.	.	.
CCOc1ccccc1C=C1CCc2ccccc2C1=O	30	/	/	/	.	.	.	.
SMILES	m5-HT2A agonist	VLA-4 inh	MEX-5 binding	JMJD2C inh	Granule exo inh	V-ATPase pH	OPRM1 ag	m5-HT2A ag conf
COc1ccc2nc3n(c(=O)c2c1)-c1ncccc1C(=O)NC3CC(C)C (stereo not given)	.	/	/	/	.	.	/	/
CCCCn1c(C(C)O)nc2ccccc21 (stereo not given)	.	.	.	.	.	.	/	/
O=C(COC(=O)c1ccco1)Nc1ccc(N2CCOCC2)cc1	17.2	/	/	/	.	.	.	.
O=C(Nc1ccc(Cl)c(S(=O)(=O)N2CCOCC2)c1)c1ccc(Cl)nc1	17	/	/	/	.	.	.	.
COc1ccc2nc(SCC(=O)Nc3ccccc3)[nH]c2c1	18.6	.	.	.	.	.	.	.
CCCCc1cc(=O)oc2cc(OC(C)C(=O)NCc3ccccn3)c(Cl)cc12 (stereo not given)	17	.	.	.	.	.	.	.
O=C(NCC1CCCN(C2Cc3ccccc3C2)C1)c1cccs1 (stereo not given)	18.8	.	.	.	.	.	.	14.8
CCN1/C(=C/c2ccc3ccccc3[n+]2CC)C=Cc2ccccc21	.	.	.	.	.	.	/	/
COc1ccc(NC(=O)Cn2nc(C(=O)O)c3ccccc3c2=O)cc1OC	.	.	.	.	.	.	/	/
CC1CCC(NC(=O)CNC(=O)Cc2cccc3ccccc23)CC1 (stereo not given)	.	.	.	.	.	.	/	/
Cc1cc(C)c(CN2CCN(C(=O)Cn3cnc4c(NCc5ccccc5)ncnc43)CC2)c(C)c1	22	/	/	/	.	.	/	.
COc1cc(/C=C2\CCc3ccccc3C2=O)cc(OC)c1OC	19	.	.	.	.	.	.	.
CCN(CC)CCn1c(NC(=O)c2ccc(Cl)cc2)nc2ccccc21	18	.	.	.	.	.	/	.
Cc1ccc(C(C)C)c(OCC(=O)OCC(=O)NC2CC2)c1	26	.	/	.	.	.	.	.
Cc1ccc(C(=O)Nc2ccccc2N2CCOCC2)cc1S(=O)(=O)N1CCOCC1	.	.	/	.	.	.	/	/
Cn1c(N)c(C(=O)/C=C/c2ccccc2)c(=O)[nH]c1=O	26.1	.	.	.	.	.	.	.
O=C(NNC(=O)c1ccccc1F)c1ccc(Cl)c(S(=O)(=O)N2CCOCC2)c1	.	.	/	.	.	.	/	/
CCCN1C(=O)/C(=C/c2ccc(N3CCCC3)c(C)c2)NC1=S	17	.	.	.	.	.	.	.
CCOC(=O)C1CCN(C(=O)c2ccc(OCC(=O)Nc3ccc(OCC)cc3)c(OC)c2)CC1	.	.	.	.	.	.	/	/
N#Cc1c(N2CCN(c3ccc([N+](=O)[O-])cc3)CC2)[n+](=O)c2ccc(Cl)cc2n1[O-]	.	/	/	/	.	.	/	/
CCOC(=O)c1ccc(N2C(=O)CC(N(C)CCc3ccc(OC)c(OC)c3)C2=O)cc1 (stereo not given)	.	.	.	.	.	.	/	/
O=C(CSC1=NCCS1)NC(NC(=O)CSC1=NCCS1)c1ccccc1	.	.	.	.	.	.	/	/
COc1ccc(S(=O)(=O)N/N=C\c2ccccc2F)cc1	14.7	.	.	.	.	.	.	.
Cc1cnc(C(=O)Nc2ccc(C)c(S(=O)(=O)N3CCCCCC3)c2)cn1	.	/	/	/	.	.	/	/
CCOC(=O)c1nn(-c2ccccc2C)c2nc(-c3ccc(C)cc3)c(C#N)c(=O)n12	.	.	.	.	.	.	/	/

Source: PubChem BioAssay
